L3MBTL1 inh = inhibitors of human L3MBTL1; Q9Y468; AlphaScreen L3MBTL1–H3K9me1 peptide binding; Potency, µM (series often up to 57.1 µM), inactives show top-dose activity, negative = inhibition, usual class: inhibitors; hit rate 0.66% among 230,000; AID 485360; also: % is scaled to controls: 0 for no effect and ±100 for the full control effect; nearly all actives have a fitted effect of over 60% in size
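First, the protein-peptide complex forms for 30 min at room temperature (L3MBTL1 50 nM, biotinylated H3K9me1 peptide 75 nM). Next, compounds are pin-transferred and incubated 30 min. Finally, AlphaScreen beads are added and read after 30 min.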
JMJD2A Tudor inh = blocks the human JMJD2A Tudor domain | AlphaScreen JMJD2A-Tudor / H3K4me3 peptide binding | Potency, µM (highest dose often 114 µM), for inactives: at the top dose activity change, negative = inhibition, hits mostly inhibitors | hit rate 4.4% among 390,000; also: % is scaled to controls: 0 for no effect and ±100 for the full control effect; nearly all actives have a fitted effect of over 50% in size
G9a block = inhibitors of human histone lysine methyltransferase G9a; Q96KQ7; G9a H3K9 monomethylation, AlphaScreen, 2 h; Potency, µM (highest dose often 102 µM), for inactives: top-dose activity, negative = inhibition, actives largely listed as inhibitors; hit rate 8.8% among 350,000; AID 504332; also: % is scaled to controls: 0 for no effect and ±100 for the full control effect; nearly all actives have a fitted effect of over 75% in size
Target sequence (Q96KQ7 913-1193 limits assumed): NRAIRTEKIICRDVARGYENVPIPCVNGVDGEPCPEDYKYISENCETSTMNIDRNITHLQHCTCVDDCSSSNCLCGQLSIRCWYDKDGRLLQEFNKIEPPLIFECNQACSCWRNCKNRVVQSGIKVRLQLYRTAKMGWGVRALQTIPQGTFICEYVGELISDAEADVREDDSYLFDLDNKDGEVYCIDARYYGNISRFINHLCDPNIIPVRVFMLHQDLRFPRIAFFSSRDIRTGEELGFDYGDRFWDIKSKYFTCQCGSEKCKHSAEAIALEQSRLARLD
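Enzyme 20 nM + cpd, 15 min RT; add b-H3K9 pep 500 nM / SAM 20 uM; 2 h RT; anti-H3K9me1 Ab 0.5 ug/mL + SA donor / anti-rabbit acceptor beads 20 ug/mL each, 10 min; AlphaScreen read.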
BAZ2B inh = BAZ2B (human) inhibition; Q9UIF8; AlphaScreen BAZ2B-H3K14Ac peptide displacement; Potency, µM (doses to about 114 µM), without a hit: at the top dose activity change, negative = inhibition, hits mostly inhibitors; hit rate 4.4% among 360,000; also: % is scaled to controls: 0 for no effect and ±100 for the full control effect; nearly all actives have a fitted effect of over 60% in size
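In this displacement format the biotinylated H3(5-23) peptide acetylated at Lys14 serves as ligand at 50 nM, with BAZ2B at 50 nM in PBS pH 7.4 containing 0.01% Tween-20. Donor and acceptor beads are 10 ug/mL final.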
HP1b binding inh = HP1-beta chromodomain-methylated histone interaction inhibition; P83916; AlphaScreen HP1-beta / biotin-H3K9me3 peptide binding; Potency, µM (series often up to 114 µM), without a hit: at the highest dose activity change, negative = inhibition, hits mostly inhibitors; hit rate 0.56% among 390,000; AID 540317; also: nearly all actives have a fitted effect of over 70% in size
Target sequence (P83916 whole entry, looked up): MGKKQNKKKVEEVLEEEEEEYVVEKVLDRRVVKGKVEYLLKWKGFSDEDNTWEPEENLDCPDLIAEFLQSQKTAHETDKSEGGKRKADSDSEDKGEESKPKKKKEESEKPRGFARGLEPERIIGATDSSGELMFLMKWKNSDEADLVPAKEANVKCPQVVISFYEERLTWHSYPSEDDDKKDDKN
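Compound inhibition of the preformed complex between 50 nM HP1-beta and 50 nM biotinylated H3K9me3 peptide was read by AlphaScreen. Buffer was PBS pH 7.4 with 0.01% Tween-20. Incubations ran 30 min at room temperature, with 10 ug/mL donor/acceptor beads.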
Sfp PPTase inh = Sfp phosphopantetheinyl transferase inhibition. Biochemical Sfp PPTase activity, qHTS. Potency, µM, inactives show largest response in the series, negative = inhibition, usual class: inhibitors. hit rate 3.5% among 310,000. AID 1490;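 also: the enzyme is Sfp with the accession as filed and its product quenches rhodamine fluorescence; 0% = enzyme reaction without inhibitor and -100% = no enzyme wells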
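Buffer: 50 mM Hepes-Na pH 7.6, 10 mM MgCl2, 0.01% Nonidet P-40, 0.01% BSA. Enzyme 15 nM, pre-exposed to compound 15 min; substrates then added and fluorescence change tracked over 30 min.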
The depositor's hits bear a star; ? = inconclusive; / = no result shown; [ ] = dose if it differs, or a comment. In the library only some 12% were active in any assay of this set; here they are far more common. Calls follow the shape of the dose curve; as a rule, active = well fitted curve in the direction sought with a large enough effect; inconclusive = small, poorly fitted or top-dose-only effect, or another doubt; inactive = no such curve, though single readings can be large; an effect the other way counts as inactive or inconclusive. Potency is read from the fitted curve at half-maximal effect.

SMILES	L3MBTL1 inh	JMJD2A Tudor inh	G9a block	BAZ2B inh	HP1b binding inh	Sfp PPTase inh
Cc1cccc(CSc2cn(CC(=O)N3CCCCC3)c3ccccc23)c1	/	-9%	-7%[59 µM]	-15%	74%	/
CNC(=O)c1csc(-c2cccs2)n1	8%	2%	2%	-14%	53%	17%
COc1ccc(C(=S)N2CCCC2)cc1OC	/	-12%	23%[59 µM]	10%	33%	8%
COc1ccc(C(=O)Cn2c(=O)c(-c3cc(C)ccc3NC(C)=O)nc3ccccc32)cc1	/	-22%	-25%[59 µM]	-14%	19%	/
CN1CCCC2(CCN(C(=O)c3cnccn3)CC2)C1	/	/	4%[12.7 µM]	/	/	3%
O=C(CSCC(=O)Nc1ccccc1)N/N=C/c1c(O)ccc2ccccc12	-4%	-31%	1.6µM*	-2%	17%	-7%
Clc1ccc(-c2csc(NNC3=NCCCCC3)n2)cc1	-6%	?	5%[2.33 µM]	-7%[57.1 µM]	-26%	56µM*
C=CCn1c(SCC(=O)c2ccc(O)c(O)c2)nnc1-c1cccc(Cl)c1	?	?	-4%[0.501 µM]	50µM*	-6%	/
COc1cc(OC)c(Nc2nc3ccc(C(=O)c4ccccc4)cc3n3c(C)nnc23)cc1Cl	/	-4%	-7%[59 µM]	-1%	43%	/
O=C(NCc1ccc2c(c1)CCN2C(=O)c1ccccc1)Nc1cccc(C(F)(F)F)c1	/	-20%	-13%[59 µM]	-1%	1%[57 µM]	/
COc1ccc(-c2ccc(SCC(=O)NCc3ccco3)nn2)cc1	-4%	0%	17%[59 µM]	-6%	17%	6%
CCOc1ccc(NC(=O)CN2C(=O)/C(=C3\SC(=S)N(C4CCS(=O)(=O)C4)C3=O)c3ccccc32)cc1 (stereo not given)	/	-11%	?	-31%	-2%	56µM*
Cc1ccc2c(c1)c1c3n2CCN(CCC(=O)O)C3CCC1 (stereo not given)	-3%	-17%	45µM*	?	27%	11%
Cc1ccc(CSc2nc3ccc(NC(=O)C(C)C)cc3s2)cc1	/	-7%	-27%[59 µM]	-8%	32%	/
c1ccc(C(c2nnnn2Cc2cccs2)N2CCN(C3CCCC3)CC2)cc1 (stereo not given)	3%	-24%	45µM*	-3%	16%	-6%
O=C(O)CNS(=O)(=O)c1ccc2[nH]c(=O)c(=O)[nH]c2c1	26%	-15%	56µM*	-5%	19%	7%
O=C(O)CCCNC(=O)c1cccc(C(=O)NCCCC(=O)O)n1	9%	?	20µM*	?	-2%	-2%
O=[N+]([O-])c1cccc(NC(=S)N2CCCC2)c1	/	-9%	/	-13%	50%	-2%
COC(=O)c1ccc(COc2ccc(/C=N/Nc3cccc(C(=O)O)c3)cc2)cc1	25µM*	56µM*	8.9µM*	?	?	5%
Cc1nc2ncnn2c(C)c1CCC(=O)NCc1ccc(Cl)cc1	/	-7%	-2%[59 µM]	-4%	26%	/
C/C=C\C1=C(CO)[C@H](O)[C@H]2OC2[C@@H]1O (stereo not given in full)	/	/	/	/	/	7%
COc1ccc(/C=N/Nc2ccc([N+](=O)[O-])cc2)cc1O	/	?	?	50µM*	?	-17%
COC(=O)N1C2CC3(C)C=C(C)OC1(C)C3c1ccccc12 (stereo not given)	/	/	/	/	/	19%
Cc1ccc(-c2nn(-c3ccccc3)cc2C=C2C(=O)CC(C)(C)CC2=O)cc1	5%	-33%	15%[0.0925 µM]	?	-6%	25µM*
CCOC(=O)c1c(NC(=O)c2cccnc2Cl)sc(C(=O)N(C)C)c1C	3%	-13%	25µM*	0%	-11%	20%
SMILES	L3MBTL1 inh	JMJD2A Tudor inh	G9a block	BAZ2B inh	HP1b binding inh	Sfp PPTase inh
CCn1cc(C(=O)O)c(=O)c2cc(F)c(N3CCN[C@@H](C)C3)c(F)c21	/	/	-34%[12.7 µM]	/	/	15%
Cc1ccc(S(=O)(=O)N(C)c2ccc(C(=O)NCc3ccccc3F)cc2)cc1	11%	-4%	50µM*	-1%	25%	/
Cc1cc(/C=C2/C(=O)NN(c3ccccc3)C2=O)c(C)n1-c1ccc(O)cc1	-4%	-21%	-8%[59 µM]	-6%	?	4%
Brc1ccc(-c2csc(NC3=NCCCCC3)n2)cc1	-8%	-5%	16%[59 µM]	0%	26%[57 µM]	1%
CCS(=O)(=O)N1CCc2cc(C(=O)Nc3ccc(OC)c(Cl)c3)ccc21	/	-36%	?	?	18%	/
O=C(CNC(=S)NC(=O)c1ccccc1)c1ccccc1	3%	-6%[57.1 µM]	?	-8%	11%	-26%
COC(=O)c1ccc(/C=N/N2CCN(Cc3ccccc3Cl)CC2)cc1	?	8.9µM*	1%	-27%	-18%	-4%
CCC1Oc2ccc(C)cc2N(CC(=O)NCCc2ccccc2)C1=O (stereo not given)	/	-9%	0%[59 µM]	1%	-6%	/
COc1cc(NC(=O)COc2ccc(Cl)cc2)ccc1NC(=O)C(C)C	/	-11%	25µM*	-16%	4%	31%
Cc1cc2n(n1)C(c1ccccc1)Nc1ccccc1-2 (stereo not given)	-3%	-19%	-15%[59 µM]	-3%	32%	-1%
COCCNC(=O)c1ccc(Cn2c(=S)[nH]c3cc4c(cc3c2=O)OCO4)cc1	-3%	28µM*	?	-29%	38%	3%
O=c1c2ccccc2nc(-c2ccccc2)n1Cc1ccco1	0%	-26%	?	-32%	4%	3%
COc1cc(N2CCCC2)c(OC)cc1/C=C1/NC(=S)NC1=O	-15%	-34%	22µM*	?	-28%	-23%
Cn1c(CNC(=O)c2ccccc2)nnc1SCC(=O)Nc1nccs1	4%	11µM*	-1%	-12%	-12%	6%
O=C(/C=C/c1ccc([N+](=O)[O-])cc1)N(c1ccccn1)C1CCCCC1	?	56µM*	5.6µM*	/	?	-1%
Cc1ccc(-n2ncc(C(=O)Nc3cc(Cl)ccc3C)c2C2CCNCC2)cc1C	-9%	2%	-40%	-28%	36%	12%
CC(OC(=O)CCC1CCCCC1)C(=O)Nc1ccc(S(N)(=O)=O)cc1 (stereo not given)	-11%	-16%	56µM*	7%	12%	/
COc1ccc(Cc2nc(=S)[nH][nH]2)cc1Br	-3%[11.4 µM]	-18%[57.1 µM]	-118%	?	?	35µM*
Cc1cc(N2CCN(c3ccccc3Cl)CC2)n2cc(-c3ccccc3)nc2n1	-10%	?	50µM*	?	0%	?
O=C/C(=C\Nc1ccc(Cl)cn1)c1nc2cc(Cl)ccc2o1	/	-3%	-10%[59 µM]	-2%	36%	5%
Cc1c(O)ccc(C(=O)CN2CCN(c3ccccc3)CC2)c1O	/	2%	45µM*	?	87%	10%

Compound activity: PubChem, National Center for Advancing Translational Sciences (NCATS)
